# The whole screen tested about 39,000 compounds, of which about 1,500 (3.8%) were called active. What follows is part of a selection rich in actives, with near analogues and random picks from the rest.
# Tested on: HSkMC (human skeletal muscle cells)
# Assay: cytotoxicity call (relative viability < 0.9)
# Conditions: 10 µM
row,Structure (SMILES),cytotoxicity call
1,CC(C)C#Cc1cnc2c(c1)C(=O)N([C@@H](C)CO)C[C@H](C)[C@@H](CN(C)C(=O)c1ccc3c(c1)OCO3)O2,inactive
2,C[C@H](CO)N1C[C@H](C)[C@@H](CN(C)Cc2ccc3c(c2)OCO3)Oc2ncc(Br)cc2C1=O,inactive
3,CN(C)C(=O)c1ccc(-c2cccc(-c3nc(C(=O)NCc4ccccc4)cc4c3[C@@H](CCO)N([S@](=O)C(C)(C)C)C4)c2)cc1,inactive
4,C[C@H]1CN([C@@H](C)CO)C(=O)c2cccc(NC(=O)Nc3ccccc3)c2O[C@H]1CN(C)Cc1ccc(C(=O)Nc2ccccc2N)cc1,active
5,Cc1noc(C)c1NC(=O)Nc1cccc2c1O[C@@H](CN(C)S(C)(=O)=O)[C@H](C)CN([C@@H](C)CO)C2=O,inactive
6,O=C(C[C@H]1CC[C@@H]2[C@H](COC[C@H](O)CN2S(=O)(=O)c2ccc(Cl)cc2)O1)NCCN1CCCC1,inactive
7,C/C=C/c1cccc(-c2nc(C(=O)NCc3ccc(OC)cc3)cc3c2[C@@H](CCO)N([S@@](=O)C(C)(C)C)C3)c1,inactive
8,C[C@@H]1CN([C@H](C)CO)C(=O)Cc2cc(NC(=O)C3CCCCC3)ccc2O[C@@H]1CN(C)Cc1ccc(Cl)c(Cl)c1,active
9,Cn1c(CN)nc2ccccc2c1=O,inactive
10,C[C@H]1CN([C@@H](C)CO)C(=O)Cc2cc(NS(=O)(=O)c3ccc(Cl)cc3)ccc2O[C@H]1CN(C)Cc1ccc(-c2ccccc2)cc1,active
11,CC(C)NC(=O)N(C)C[C@H]1Oc2cc(-c3ccccc3F)ccc2S(=O)(=O)N([C@H](C)CO)C[C@H]1C,inactive
12,C[C@H](CO)N1C[C@H](C)[C@@H](CN(C)Cc2ccc(Cl)c(Cl)c2)Oc2c(NC(=O)Nc3ccccc3)cccc2C1=O,active
13,C[C@@H]1CCCCO[C@@H](CN(C)C(=O)CCCN(C)C)[C@H](C)CN([C@H](C)CO)C(=O)c2cc(NC(=O)Nc3ccc(C(F)(F)F)cc3)ccc2O1,inactive
14,C[C@H]1CN([C@@H](C)CO)C(=O)Cc2cc(NC(=O)Nc3ccccc3)ccc2O[C@H]1CN(C)Cc1ccc(-c2ccccc2)cc1,inactive
15,Cc1cccnc1[C@@H](NC(=O)C1CCN(CCOc2ccc(Cl)cc2Cl)CC1)c1ccc(Cl)cc1,inactive
16,CN1CCN(C(=O)C[C@H]2C=C[C@H](NC(=O)Nc3ccccc3F)[C@@H](CO)O2)CC1,inactive
17,C[C@@H]1CCCCO[C@@H](CN(C)CC2CC2)[C@H](C)CN([C@@H](C)CO)C(=O)c2cc(NC(=O)Nc3ccc(C(F)(F)F)cc3)ccc2O1,inactive
18,C[C@H](CO)N1C[C@H](C)[C@@H](CN(C)C(=O)NC2CCCCC2)Oc2ccc(NC(=O)Nc3ccc(C(F)(F)F)cc3)cc2CC1=O,inactive
19,CO[C@@H]1[C@@H](O)[C@H](O)[C@H](O)[C@H](O)[C@@H]1O,inactive
20,C[C@H]1CN([C@@H](C)CO)S(=O)(=O)c2ccc(C#Cc3ccc(F)cc3)cc2O[C@H]1CN(C)CC1CC1,inactive
21,CC(C)NC(=O)N(C)C[C@@H]1Oc2ccc(NS(=O)(=O)c3cn(C)cn3)cc2CC(=O)N([C@H](C)CO)C[C@H]1C,inactive
22,CC(C)[C@H]1CC[C@@H](C)C[C@@H]1NC(=O)c1cccc2ccccc12,inactive
